# Reference: PubChem BioAssay AID1508601 (ICCB-Longwood Screening Facility, Harvard Medical School, 2020)
# “And” between values parts separate entries of the source, which are not always exact repeats. Equal entries are not always repeated. Screen size: about 5,700 compounds; about 85 (1%) were called active. No stated cut-off is given here; in the data, active means p53-positive nuclei above about 36% (passing the limit was not always enough); inactive means the rest. The sample as a whole holds a higher share of actives than the screen did.
# What was measured:
# [1] = p53 stabilisation in HPV-positive human cells, imaging, p53-positive nuclei imaging, 24 h, 48 h (AID 1508601); conditions: 24/48 h
# [2] = target: Cellular tumor antigen p53 (Homo sapiens) (UniProt P04637); experiment: as above; conditions: 24/48 h, stronger effect = higher value
# [3] = measured here: cell number at 24 h, Library stock concentration: 3.33 mM
# [4] = measured here: cell number at 48 h, Library stock concentration: 3.33 mM
# [5] = Library stock concentration: 3.33 mM
# [6] = measured here: p53 positive nuclei at 24 h, Library stock concentration: 3.33 mM
# [7] = measured here: cell number at 24 h, concentration not given here
# [8] = measured here: cell number at 48 h, concentration not given here
# [9] = measured here: p53 positive nuclei at 24 h, concentration not given here
# [10] = measured here: cell number at 24 h, Library stock concentration: 80 uM
# [11] = measured here: cell number at 24 h, Library stock concentration: 400 uM
# [12] = measured here: cell number at 24 h, Library stock concentration: 2 mM
# [13] = measured here: cell number at 24 h, Library stock concentration: 10 mM
# [14] = measured here: cell number at 48 h, Library stock concentration: 80 uM
# [15] = measured here: cell number at 48 h, Library stock concentration: 400 uM
# [16] = measured here: cell number at 48 h, Library stock concentration: 2 mM
# [17] = measured here: cell number at 48 h, Library stock concentration: 10 mM
# [18] = Library stock concentration: 80 uM
# [19] = Library stock concentration: 400 uM
# [20] = Library stock concentration: 2 mM
# [21] = Library stock concentration: 10 mM
# [22] = measured here: p53 positive nuclei at 24 h, Library stock concentration: 80 uM
# [23] = measured here: p53 positive nuclei at 24 h, Library stock concentration: 400 uM
# [24] = measured here: p53 positive nuclei at 24 h, Library stock concentration: 2 mM
# [25] = measured here: p53 positive nuclei at 24 h, Library stock concentration: 10 mM
# Chain of Cellular tumor antigen p53 (Homo sapiens) (P04637 whole entry, looked up): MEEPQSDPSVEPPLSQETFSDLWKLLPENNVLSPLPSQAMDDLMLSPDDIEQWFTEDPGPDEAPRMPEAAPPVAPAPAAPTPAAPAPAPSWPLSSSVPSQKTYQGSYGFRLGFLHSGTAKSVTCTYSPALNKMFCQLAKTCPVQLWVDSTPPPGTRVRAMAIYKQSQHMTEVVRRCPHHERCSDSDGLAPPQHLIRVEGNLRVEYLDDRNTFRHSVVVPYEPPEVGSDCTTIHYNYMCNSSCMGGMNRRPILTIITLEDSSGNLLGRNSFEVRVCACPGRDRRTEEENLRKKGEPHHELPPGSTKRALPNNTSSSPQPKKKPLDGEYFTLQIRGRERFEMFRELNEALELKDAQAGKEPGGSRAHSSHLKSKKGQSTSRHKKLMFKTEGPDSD
compound,measurement,setting,value
CCC(CC)(NC(=O)C(C)C)C(=O)NC(CCCN=C(N)N)C(=O)NC1(C(=O)NC(c2ccc(F)cc2)c2ccc(F)cc2)CCCC1 (configuration not stated),"nuclei count, normalised",[1]; [3],107%
same,"nuclei count, normalised",[1]; [4],102%
same,"p53-positive nuclei, normalised",[2]; [5],-0.0557% (inactive)
same,"p53-positive nuclei, normalised",[2]; [6],-0.115%
c1ccc(-c2nc3c(cnn3C3CCCCC3)[nH]2)c(Cn2cccn2)c1,"nuclei count, normalised",[1]; [7],106%
same,"nuclei count, normalised",[1]; [8],110%
same,"p53-positive nuclei, normalised",[2]; concentration not given here,-0.0852% (inactive)
same,"p53-positive nuclei, normalised",[2]; [9],0.144%
CC(C=CC(=O)NO)=CC(C)C(=O)c1ccc(N(C)C)cc1 (configuration not stated),"nuclei count, normalised",[1]; [3],35.3%
same,"nuclei count, normalised",[1]; [4],21.2%
same,"p53-positive nuclei, normalised",[2]; [5],88.9% (active)
same,"p53-positive nuclei, normalised",[2]; [6],74.9%
CN(C)c1ccc(C(=O)NCCCCCC(=O)NO)cc1,"nuclei count, normalised",[1]; [7],110%
same,"nuclei count, normalised",[1]; [8],106%
same,"p53-positive nuclei, normalised",[2]; concentration not given here,0.149% (inactive)
same,"p53-positive nuclei, normalised",[2]; [9],0.257%
CN(C)c1ccc(C(=O)NCCCCCCC(=O)NO)cc1,"nuclei count, normalised",[1]; [3],54.1%
same,"nuclei count, normalised",[1]; [7],116%
same,"nuclei count, normalised",[1]; [4],44.8%
same,"nuclei count, normalised",[1]; [8],100%
same,"p53-positive nuclei, normalised",[2]; [5],25% (inactive)
same,"p53-positive nuclei, normalised",[2]; concentration not given here,0.296% (inactive)
same,"p53-positive nuclei, normalised",[2]; [6],45%
same,"p53-positive nuclei, normalised",[2]; [9],0.159%
CC(/C=C/C(=O)NO)=C\[C@@H](C)C(=O)c1ccc(N(C)C)cc1,"nuclei count, normalised",[1]; [7],53.4%
same,"nuclei count, normalised",[1]; [8],27.6%
same,"p53-positive nuclei, normalised",[2]; concentration not given here,55.3% (active)
same,"p53-positive nuclei, normalised",[2]; [9],61.3%
COC(=O)c1c(NC(=O)CC2SC(=N)NC2=O)sc(C)c1C (configuration not stated),"nuclei count, normalised",[1]; [10],98.4%
same,"nuclei count, normalised",[1]; [11],104%
same,"nuclei count, normalised",[1]; [12],101%
same,"nuclei count, normalised",[1]; [13],101%
same,"nuclei count, normalised",[1]; [14],108%
same,"nuclei count, normalised",[1]; [15],108%
same,"nuclei count, normalised",[1]; [16],106%
same,"nuclei count, normalised",[1]; [17],99.8%
same,"p53-positive nuclei, normalised",[2]; [18],-0.137% (inactive)
same,"p53-positive nuclei, normalised",[2]; [19],-0.126% (inactive)
same,"p53-positive nuclei, normalised",[2]; [20],-0.195% (inactive)
same,"p53-positive nuclei, normalised",[2]; [21],-0.114% (inactive)
same,"p53-positive nuclei, normalised",[2]; [22],-0.000422%
same,"p53-positive nuclei, normalised",[2]; [23],-0.116%
same,"p53-positive nuclei, normalised",[2]; [24],-0.00728%
same,"p53-positive nuclei, normalised",[2]; [25],-0.004%
C[C@]1(C(=O)Nc2ccc(F)nc2)CCCN1c1nc(Nc2cc(C3CC3)[nH]n2)c2cccn2n1,"nuclei count, normalised",[1]; [3],46.1%
same,"nuclei count, normalised",[1]; [4],30.3%
same,"p53-positive nuclei, normalised",[2]; [5],-0.488% (inactive)
same,"p53-positive nuclei, normalised",[2]; [6],-0.0691%
C=CC(=O)Nc1cccc(Oc2nc(Nc3ccc(N4CCN(C)CC4)cc3)ncc2Cl)c1,"nuclei count, normalised",[1]; [3],64.1%
same,"nuclei count, normalised",[1]; [4],64.3%
same,"p53-positive nuclei, normalised",[2]; [5],-0.197% (inactive)
same,"p53-positive nuclei, normalised",[2]; [6],-0.375%
CNC(=O)c1nn(C)c2c1C(C)(C)Cc1cnc(Nc3ccc(N4CCN(C)CC4)cc3)nc1-2,"nuclei count, normalised",[1]; [3],62.7%
same,"nuclei count, normalised",[1]; [4],44%
same,"p53-positive nuclei, normalised",[2]; [5],0.155% (inactive)
same,"p53-positive nuclei, normalised",[2]; [6],0.144%
CN1CCN(c2ccc(Nc3c4ccccc4nc4ccccc34)cc2)CC1,"nuclei count, normalised","[1]; measured here: cell number at 24 h, Library stock concentration: 46 uM",95.9%
same,"nuclei count, normalised",[1]; [10],110%
same,"nuclei count, normalised","[1]; measured here: cell number at 24 h, Library stock concentration: 278 uM",90.1%
same,"nuclei count, normalised",[1]; [11],95.8%
same,"nuclei count, normalised","[1]; measured here: cell number at 24 h, Library stock concentration: 1.67 mM",79.3%
same,"nuclei count, normalised",[1]; [12],52.3%
same,"nuclei count, normalised",[1]; [13],32.6% and 36.6%
same,"nuclei count, normalised","[1]; measured here: cell number at 48 h, Library stock concentration: 46 uM",96.2%
same,"nuclei count, normalised",[1]; [14],109%
same,"nuclei count, normalised","[1]; measured here: cell number at 48 h, Library stock concentration: 278 uM",93.5%
same,"nuclei count, normalised",[1]; [15],103%
same,"nuclei count, normalised","[1]; measured here: cell number at 48 h, Library stock concentration: 1.67 mM",81%
same,"nuclei count, normalised",[1]; [16],48.7%
same,"nuclei count, normalised",[1]; [17],18.8% and 22%
same,"p53-positive nuclei, normalised",[2]; Library stock concentration: 46 uM,-0.136% (inactive)
same,"p53-positive nuclei, normalised",[2]; [18],-0.131% (inactive)
same,"p53-positive nuclei, normalised",[2]; Library stock concentration: 278 uM,-0.255% (inactive)
same,"p53-positive nuclei, normalised",[2]; [19],-0.231% (inactive)
same,"p53-positive nuclei, normalised",[2]; Library stock concentration: 1.67 mM,-0.00204% (inactive)
same,"p53-positive nuclei, normalised",[2]; [20],5.16% (inactive)
same,"p53-positive nuclei, normalised",[2]; [21],53.2% (active) and 55.4% (active)
same,"p53-positive nuclei, normalised","[2]; measured here: p53 positive nuclei at 24 h, Library stock concentration: 46 uM",-0.145%
same,"p53-positive nuclei, normalised",[2]; [22],-0.0662%
same,"p53-positive nuclei, normalised","[2]; measured here: p53 positive nuclei at 24 h, Library stock concentration: 278 uM",-0.137%
same,"p53-positive nuclei, normalised",[2]; [23],-0.059%
same,"p53-positive nuclei, normalised","[2]; measured here: p53 positive nuclei at 24 h, Library stock concentration: 1.67 mM",0.126%
same,"p53-positive nuclei, normalised",[2]; [24],13.1%
same,"p53-positive nuclei, normalised",[2]; [25],88.3% and 79.2%
O=C1CN(c2ncnc3sccc23)CCN1Cc1ccc(F)cc1,"nuclei count, normalised",[1]; [7],108%
same,"nuclei count, normalised",[1]; [8],111%
same,"p53-positive nuclei, normalised",[2]; concentration not given here,-0.087% (inactive)
same,"p53-positive nuclei, normalised",[2]; [9],-0.23%
CC=CCC(C)C(O)C1C(=O)NC(CC)C(=O)N(C)CC(=O)N(C)C(CC(C)C)C(=O)NC(C(C)C)C(=O)N(C)C(CC(C)C)C(=O)NC(C)C(=O)NC(C)C(=O)N(C)C(CC(C)C)C(=O)N(C)C(CC(C)C)C(=O)N(C)C(C(C)C)C(=O)N1C (configuration not stated),"nuclei count, normalised",[1]; [3],114% and 120%
same,"nuclei count, normalised",[1]; [4],120% and 121%
same,"p53-positive nuclei, normalised",[2]; [5],-0.306% (inactive) and -0.666% (inactive)
same,"p53-positive nuclei, normalised",[2]; [6],-0.452% and -0.338%
Cc1ncc(-c2ccnc(Nc3ccc(S(C)(=O)=O)cc3)n2)n1C(C)C,"nuclei count, normalised",[1]; [10],104% and 73.6%
same,"nuclei count, normalised",[1]; [11],100% and 83.3%
same,"nuclei count, normalised",[1]; [12],54.9% and 60.1%
same,"nuclei count, normalised",[1]; [3],46.1%
same,"nuclei count, normalised",[1]; [13],36.9% and 37.6%
same,"nuclei count, normalised",[1]; [14],105% and 49.6%
same,"nuclei count, normalised",[1]; [15],89.2% and 61.2%
same,"nuclei count, normalised",[1]; [16],24.1% and 33.6%
same,"nuclei count, normalised",[1]; [4],23%
same,"nuclei count, normalised",[1]; [17],21.8% and 24.6%
same,"p53-positive nuclei, normalised",[2]; [18],0.106% (inactive) and 10.7% (inactive)
same,"p53-positive nuclei, normalised",[2]; [19],0.447% (inactive) and 4.11% (inactive)
same,"p53-positive nuclei, normalised",[2]; [20],57.6% (inactive) and 42.9% (inactive)
same,"p53-positive nuclei, normalised",[2]; [5],60.3% (active)
same,"p53-positive nuclei, normalised",[2]; [21],50.8% (inactive) and 49.9% (inactive)
same,"p53-positive nuclei, normalised",[2]; [22],0.00746% and 0.944%
same,"p53-positive nuclei, normalised",[2]; [23],0.0769% and 0.14%
same,"p53-positive nuclei, normalised",[2]; [24],34.6% and 11.8%
same,"p53-positive nuclei, normalised",[2]; [6],32.5%
same,"p53-positive nuclei, normalised",[2]; [25],15.1% and 13.6%
